Inconclusive results are not listed. The source made the active and inactive calls. Unless noted, calls come from the whole dose curve; as a rule, active = well fitted curve in the direction sought with a large enough effect in the repeat runs; inconclusive = weak or mixed curves; inactive = no such curve, though single readings can be large; an effect the other way counts as inactive or inconclusive.
How the values were obtained:
[1] = tested on: thyroid hormone receptor (rat, GH3 cells); assay: qHTS assay to identify small molecule agonists of the thyroid receptor (TR) signaling pathway (AID 743066; calls by dose curve)
[2] = target: Estrogen receptor (Homo sapiens) (UniProt P03372); assay: qHTS assay to identify small molecule antagonists of the estrogen receptor alpha (ER-alpha) signaling pathway (AID 743069; active = well fitted curve in the direction sought with a large enough effect in the signal ratio in the repeat runs, not every such curve was filed as active; the % refers to the signal ratio)
Procedure, shortened: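 A 17beta-estradiol challenge was applied right after compound transfer to ER-alpha-UAS-bla HEK293 cells previously kept in charcoal-stripped serum. Plates stood 18 hr at 37C and 5% CO2; fluorescence was read following 2 hr FRET substrate loading at room temperature.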

[3] = qHTS assay to identify small molecule antagonists of the estrogen receptor alpha (ER-alpha) signaling pathway - cell viability counter screen (AID 743074; calls by dose curve;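 note: HEK293 cells carrying ER-alpha-UAS-bla reporter stimulated with 17beta-estradiol; nearly all actives have a fitted effect of over 45% in size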)
[4] = target: Estrogen receptor (Homo sapiens) (UniProt P03372); assay: qHTS assay to identify small molecule agonists of the estrogen receptor alpha (ER-alpha) signaling pathway (AID 743075; calls by dose curve;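 note: HEK293 GripTite cells with ER-alpha and UAS-driven beta-lactamase reporter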)
[5] = target: Estrogen receptor (Homo sapiens) (UniProt P03372); assay: qHTS assay to identify small molecule agonists of the estrogen receptor alpha (ER-alpha) signaling pathway using the BG1 cell line (AID 743079); note: nearly all actives have a fitted effect of over 20% in size
[6] = qHTS assay to identify small molecule antagonists of the estrogen receptor alpha (ER-alpha) signaling pathway using the BG1 cell line (AID 743080; calls by dose curve;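 note: BG1 cells stimulated with 17beta-estradiol alongside compound; series mostly up to about 70 µM; nearly all actives have a fitted effect of over 25% in size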)
Procedure, shortened: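 Seeding, 24 h rest, compound transfer from DMSO, 17beta-estradiol addition, 21.5 h incubation, CellTiter-Fluor (30 min, 37 C), then ONE-Glo (30 min, room temperature): this sequence was run on BG1-Luc-4E2 reporter cells.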

[7] = qHTS assay to identify small molecule antagonists of the estrogen receptor alpha (ER-alpha) signaling pathway using the BG1 cell line - cell viability counter screen (AID 743081);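 note: compound given together with 17beta-estradiol as the ER stimulus; series mostly up to about 70 µM; nearly all actives have a fitted effect of over 45% in size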
Aromatase (Homo sapiens) = Aromatase (Homo sapiens) (UniProt P11511); assay: qHTS assay to identify aromatase inhibitors (AID 743083); note: series mostly up to about 70 µM; nearly all actives have a fitted effect of over 55% in size
[8] = qHTS assay to identify aromatase inhibitors - cell viability counter screen (AID 743084);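 note: cells stimulated with testosterone during compound exposure; nearly all actives have a fitted effect of over 55% in size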
[9] = target: Aryl hydrocarbon receptor (Homo sapiens) (UniProt P35869); assay: qHTS assay to identify small molecule that activate the aryl hydrocarbon receptor (AhR) signaling pathway (AID 743085);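 note: HG2L7.5c1 human HepG2 liver cells with stably integrated DRE-driven firefly reporter; series mostly up to about 70 µM; nearly all actives have a fitted effect of over 15% in size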
Procedure, shortened: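 Stably transfected human liver carcinoma cells (HG2L7.5c1; 20 DRE-firefly luciferase) were incubated 5 h, dosed, and kept 24 h at 37C. Agonism was scored from increased luciferase luminescence.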

[10] = qHTS assay to identify small molecule that activate the aryl hydrocarbon receptor (AhR) signaling pathway - cell viability counter screen (AID 743086);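 note: HepG2 liver cells carrying the AhR DRE luciferase reporter; series mostly up to about 70 µM; nearly all actives have a fitted effect of over 45% in size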
Procedure, shortened: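 HepG2-AhR-luc (HG2L7.5c1) cells, 4000/well, were preincubated 5 h at 37C, exposed to compound in qHTS format for 24 hr at 37C, then given CellTiter-Fluor for 30 min; viability was read as fluorescence in the reporter wells.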

[11] = target: Peroxisome proliferator-activated receptor gamma (Homo sapiens) (UniProt P37231); assay: qHTS assay to identify small molecule agonists of the peroxisome proliferator-activated receptor gamma (PPARg) signaling pathway (AID 743094; active = well fitted activation curve with a large enough effect in the signal ratio in the repeat runs, not every such curve was filed as active; the % refers to the signal ratio)
Procedure, shortened: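 HEK293H PPARg-bla cells, 5 h settle at 37C/5% CO2; compound (DMSO) 17 h, 37C; B/G FRET substrate 1 h RT; fluorescence intensity read-out. qHTS format.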

[12] = target: Peroxisome proliferator-activated receptor gamma (Homo sapiens) (UniProt P37231); assay: qHTS assay to identify small molecule antagonists of the peroxisome proliferator-activated receptor gamma (PPARg) signaling pathway (AID 743191; calls by dose curve; note: series mostly up to about 63 µM; nearly all actives have a fitted effect of over 30% in size)
Procedure, shortened: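 GeneBLAzer PPARg UAS-bla HEK293H cells carrying a UAS-driven beta-lactamase reporter were plated at 3000 cells/well, preincubated 5 h at 37C, then given compound for 17 h at 37C; LiveBLAzer B/G FRET substrate was read after 1 h at room temperature.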

[13] = qHTS assay to identify small molecule antagonists of the peroxisome proliferator-activated receptor gamma (PPARg) signaling pathway - cell viability counter screen (AID 743194); note: nearly all actives have a fitted effect of over 55% in size
Procedure, shortened: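 PPARg-UAS-bla HEK293H cells were plated, rested 5 h at 37 C, then treated with compounds plus rosiglitazone (50 nM final) for 17 h at 37 C; viability was then read by CellTiter-Glo luminescence after 30 min at room temperature.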

[14] = qHTS assay for small molecule agonists of the antioxidant response element (ARE) signaling pathway (AID 743202; active = well fitted activation curve with a large enough effect in the signal ratio in the repeat runs, not every such curve was filed as active; the % refers to the signal ratio)
Procedure, shortened: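 Following a 16 h, 37 C exposure of reporter HepG2 cells (ARE-driven beta-lactamase, 2,000 cells/well) to compounds, FRET substrate was applied for 2 h at room temperature and fluorescence intensity recorded.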

[15] = qHTS assay for small molecule agonists of the antioxidant response element (ARE) signaling pathway - cell viability counter screen (AID 743203; calls by dose curve; note: nearly all actives have a fitted effect of over 55% in size)
Procedure, shortened: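 Luminescence read-out (CellTiter-Glo, 30 min at room temperature) measured cell viability in the same wells as the ARE beta-lactamase reporter. HepG2 ARE-bla cells were treated with compounds for 16 hrs at 37C/5% CO2.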

[16] = qHTS assay for small molecule activators of the heat shock response signaling pathway - cell viability counter screen (AID 743209); note: nearly all actives have a fitted effect of over 50% in size
Procedure, shortened: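 HSE-bla HeLa; 1500 cells/well; overnight 37 C, 5% CO2; compound 5 h 37 C; LiveBLAzer B/G substrate 2.5 h RT; CellTiter-Glo 30 min RT; luminescence.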

[17] = qHTS assay for small molecule activators of the heat shock response signaling pathway (AID 743210; active = well fitted activation curve with a large enough effect in the signal ratio in the repeat runs, with a control signal flat, not every such curve was filed as active; the % refers to the signal ratio; note: series mostly up to about 63 µM)
Procedure, shortened: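 Heat shock element–beta-lactamase HeLa reporter cells; qHTS with compounds for 5 h at 37 C; detection by FRET substrate fluorescence after 2.5 h at RT.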

[18] = qHTS assay to identify small molecule agonists of the peroxisome proliferator-activated receptor delta (PPARd) signaling pathway - cell viability counter screen (AID 743211); note: nearly all actives have a fitted effect of over 55% in size
Procedure, shortened: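 In the same wells used for beta-lactamase reporter measurement, cytotoxicity is scored by CellTiter-Glo. HEK293H PPARd-bla cells receive compound for 17 h at 37C following a 5 h settling period.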

[19] = target: Peroxisome proliferator-activated receptor delta (Homo sapiens) (UniProt Q03181); assay: qHTS assay to identify small molecule agonists of the peroxisome proliferator-activated receptor delta (PPARd) signaling pathway (AID 743212; calls by dose curve)
Procedure, shortened: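 Beta-lactamase reporter read by fluorescence (LiveBLAzer B/G FRET, 2 h, room temperature). Test agents, in DMSO, incubated at 37 C with PPARd-bla HEK293H cells.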
% is set by controls: 0 for no effect and ±100 for the full control effect.

Sequence of Aryl hydrocarbon receptor (Homo sapiens) (P35869 whole entry, looked up): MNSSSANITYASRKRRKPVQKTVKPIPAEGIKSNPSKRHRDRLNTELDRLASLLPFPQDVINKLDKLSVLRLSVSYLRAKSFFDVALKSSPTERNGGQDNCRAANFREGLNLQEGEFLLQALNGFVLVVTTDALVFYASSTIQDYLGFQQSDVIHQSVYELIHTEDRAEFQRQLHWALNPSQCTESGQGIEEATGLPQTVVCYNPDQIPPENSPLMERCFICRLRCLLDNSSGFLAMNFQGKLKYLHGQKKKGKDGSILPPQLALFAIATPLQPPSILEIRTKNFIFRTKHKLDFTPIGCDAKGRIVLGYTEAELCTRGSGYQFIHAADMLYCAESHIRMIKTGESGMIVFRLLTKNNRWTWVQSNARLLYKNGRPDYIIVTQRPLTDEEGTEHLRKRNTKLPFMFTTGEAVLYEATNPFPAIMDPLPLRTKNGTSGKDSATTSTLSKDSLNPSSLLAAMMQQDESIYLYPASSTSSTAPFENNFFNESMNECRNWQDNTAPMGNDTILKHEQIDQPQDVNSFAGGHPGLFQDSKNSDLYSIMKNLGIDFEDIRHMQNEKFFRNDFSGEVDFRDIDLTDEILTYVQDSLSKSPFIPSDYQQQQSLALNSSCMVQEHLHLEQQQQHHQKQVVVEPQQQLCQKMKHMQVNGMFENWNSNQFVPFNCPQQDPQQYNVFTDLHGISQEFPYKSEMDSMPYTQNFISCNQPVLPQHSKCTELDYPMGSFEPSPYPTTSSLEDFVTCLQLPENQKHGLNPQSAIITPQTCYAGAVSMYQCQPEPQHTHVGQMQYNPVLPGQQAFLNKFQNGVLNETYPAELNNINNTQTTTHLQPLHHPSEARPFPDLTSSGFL
Sequence of Aromatase (Homo sapiens) (P11511 whole entry, looked up): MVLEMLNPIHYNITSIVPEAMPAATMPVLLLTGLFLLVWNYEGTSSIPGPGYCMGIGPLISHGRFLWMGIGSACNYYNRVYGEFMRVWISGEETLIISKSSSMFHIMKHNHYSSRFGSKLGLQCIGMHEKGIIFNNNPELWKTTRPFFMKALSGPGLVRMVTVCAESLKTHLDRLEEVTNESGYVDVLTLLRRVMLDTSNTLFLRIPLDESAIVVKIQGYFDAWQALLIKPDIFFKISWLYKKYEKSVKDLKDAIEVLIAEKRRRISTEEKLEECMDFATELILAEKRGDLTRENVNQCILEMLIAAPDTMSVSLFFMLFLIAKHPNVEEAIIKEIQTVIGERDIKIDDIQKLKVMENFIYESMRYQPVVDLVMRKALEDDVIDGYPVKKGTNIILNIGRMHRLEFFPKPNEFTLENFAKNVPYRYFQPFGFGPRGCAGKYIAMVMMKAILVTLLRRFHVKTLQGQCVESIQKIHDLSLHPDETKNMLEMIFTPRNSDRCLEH
Sequence of Peroxisome proliferator-activated receptor delta (Homo sapiens) (Q03181 whole entry, looked up): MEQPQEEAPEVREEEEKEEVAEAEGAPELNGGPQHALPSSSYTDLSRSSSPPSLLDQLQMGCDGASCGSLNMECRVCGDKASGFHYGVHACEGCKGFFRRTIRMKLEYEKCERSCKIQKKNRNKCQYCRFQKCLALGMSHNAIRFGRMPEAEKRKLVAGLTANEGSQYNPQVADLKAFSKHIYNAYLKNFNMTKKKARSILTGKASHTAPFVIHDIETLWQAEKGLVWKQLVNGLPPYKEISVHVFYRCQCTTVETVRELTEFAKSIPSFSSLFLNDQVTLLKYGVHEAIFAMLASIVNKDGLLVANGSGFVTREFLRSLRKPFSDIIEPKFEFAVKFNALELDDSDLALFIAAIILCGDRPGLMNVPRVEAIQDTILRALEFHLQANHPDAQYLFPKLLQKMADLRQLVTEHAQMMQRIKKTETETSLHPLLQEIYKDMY
Sequence of Peroxisome proliferator-activated receptor gamma (Homo sapiens) (P37231 whole entry, looked up): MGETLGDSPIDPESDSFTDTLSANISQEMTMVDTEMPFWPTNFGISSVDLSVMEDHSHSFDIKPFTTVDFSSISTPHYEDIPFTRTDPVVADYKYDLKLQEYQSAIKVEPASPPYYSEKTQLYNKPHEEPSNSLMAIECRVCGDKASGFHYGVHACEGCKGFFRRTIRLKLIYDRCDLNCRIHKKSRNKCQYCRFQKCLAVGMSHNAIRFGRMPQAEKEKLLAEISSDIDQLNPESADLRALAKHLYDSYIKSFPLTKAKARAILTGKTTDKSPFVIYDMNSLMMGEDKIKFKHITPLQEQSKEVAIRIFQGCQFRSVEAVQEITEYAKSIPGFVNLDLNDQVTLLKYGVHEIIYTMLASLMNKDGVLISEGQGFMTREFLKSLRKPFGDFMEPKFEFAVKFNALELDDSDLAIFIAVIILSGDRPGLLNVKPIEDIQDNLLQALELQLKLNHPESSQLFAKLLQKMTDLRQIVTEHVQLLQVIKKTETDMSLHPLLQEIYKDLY
Sequence of Estrogen receptor (Homo sapiens) (P03372 whole entry, looked up): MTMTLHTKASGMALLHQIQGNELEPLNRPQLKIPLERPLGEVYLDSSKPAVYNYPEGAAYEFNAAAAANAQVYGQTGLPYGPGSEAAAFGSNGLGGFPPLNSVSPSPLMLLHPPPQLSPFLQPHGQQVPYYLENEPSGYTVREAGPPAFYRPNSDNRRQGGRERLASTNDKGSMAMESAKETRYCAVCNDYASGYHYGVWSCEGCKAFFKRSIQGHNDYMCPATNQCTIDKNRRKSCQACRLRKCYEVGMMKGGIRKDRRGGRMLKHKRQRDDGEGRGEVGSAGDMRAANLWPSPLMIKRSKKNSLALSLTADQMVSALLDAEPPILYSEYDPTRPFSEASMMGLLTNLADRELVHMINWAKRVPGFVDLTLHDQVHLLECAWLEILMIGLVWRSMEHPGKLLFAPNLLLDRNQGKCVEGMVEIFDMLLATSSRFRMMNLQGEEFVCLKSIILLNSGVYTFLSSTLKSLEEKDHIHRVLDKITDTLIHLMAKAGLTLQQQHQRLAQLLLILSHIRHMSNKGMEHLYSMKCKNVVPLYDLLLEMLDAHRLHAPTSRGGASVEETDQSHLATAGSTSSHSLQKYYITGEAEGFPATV

CCCCCCCCCCCCCCCCCCCl
inactive: activation [1] 7.57% [at 8.08 µM] | activity, negative = inhibition [2] -5.29% [at 6.71 µM] | activity, negative = cytotoxicity [3] -22.2% [at 6.72 µM] | activation [4] -1.63% [at 6.71 µM] | activation [5] -11% [at 8.47 µM] | activity change, negative = inhibition [6] 0.197% [at 8.47 µM] | activity change, negative = cytotoxicity [7] -0.138% [at 8.47 µM] | activity, negative = inhibition (Aromatase (Homo sapiens)) 13.8% [at 8.47 µM] | activity change, negative = cytotoxicity [8] 0.528% [at 8.47 µM] | activation [9] -0.694% [at 8.47 µM] | viability change, negative = cytotoxic [10] -5.7% [at 8.47 µM] | activation [11] -5.7% [at 7.08 µM] | ratio activity, negative = inhibition [12] 3.29% [at 5.95 µM] | activity change, negative = cytotoxicity [13] 3.5% [at 5.95 µM] | activation [14] -2.23% [at 8.36 µM] | viability change, negative = cytotoxic [15] 1.36% [at 8.36 µM] | activity change, negative = cytotoxicity [16] -2.21% [at 5.95 µM] | activation [17] -1.98% [at 5.95 µM] | activity change, negative = cytotoxicity [18] 0.407% [at 5.95 µM] | activation [19] 0.183% [at 5.95 µM]

CCN(CCCCOC(=O)c1ccc(OC)c(OC)c1)C(C)Cc1ccc(OC)cc1 (stereo not drawn)
inactive: outcome [1] | Potency [2] | outcome [3] | Potency [4] | Potency [5] | Potency [6] | Potency [7] | Potency (Aromatase (Homo sapiens)) | Potency [8] | Potency [9] | Potency [10] | Potency [11] | Potency [12] | Potency [13] | Potency [14] | Potency [15] | outcome [16] | outcome [17] | Potency [18]

CCCC(=O)OCCC(C)C
inactive: outcome [1] | Potency [2] | outcome [3] | Potency [4] | Potency [5] | Potency [6] | Potency [7] | Potency (Aromatase (Homo sapiens)) | Potency [8] | Potency [9] | Potency [10] | Potency [12] | Potency [13] | Potency [14] | Potency [15] | outcome [16] | outcome [17] | Potency [19]

O=C1C=CCCC1
inactive: outcome [1] | Potency [2] | outcome [3] | Potency [4] | Potency [5] | Potency [6] | Potency [7] | Potency (Aromatase (Homo sapiens)) | Potency [8] | Potency [9] | Potency [10] | Potency [11] | Potency [12] | Potency [13] | Potency [14] | Potency [15] | outcome [16] | outcome [17] | Potency [18] | Potency [19]

Cc1c(N=C=O)cccc1N=C=O
inactive: outcome [1] | Potency [2] | outcome [3] | Potency [4] | Potency [5] | Potency [6] | Potency [7] | Potency (Aromatase (Homo sapiens)) | Potency [8] | Potency [9] | Potency [10] | Potency [11] | Potency [12] | Potency [13] | Potency [14] | Potency [15] | outcome [16] | outcome [17] | Potency [18]

CCCCCCCCCCCCN1CCOCC1
inactive: outcome [1] | Potency [2] | outcome [3] | Potency [4] | Potency [5] | Potency [6] | Potency [7] | Potency (Aromatase (Homo sapiens)) | Potency [8] | Potency [9] | Potency [10] | Potency [11] | Potency [12] | Potency [13] | Potency [14] | Potency [15] | outcome [16] | outcome [17] | Potency [18] | Potency [19]

C=CC(=O)NC(C)(C)C
inactive: outcome [1] | Potency [2] | outcome [3] | Potency [4] | Potency [5] | Potency [6] | Potency [7] | Potency (Aromatase (Homo sapiens)) | Potency [8] | Potency [9] | Potency [10] | Potency [11] | Potency [12] | Potency [13] | Potency [14] | Potency [15] | outcome [16] | outcome [17] | Potency [18]

CC(C)NC(=O)c1ccccc1N
inactive: outcome [1] | Potency [2] | outcome [3] | Potency [4] | Potency [5] | Potency [6] | Potency [7] | Potency (Aromatase (Homo sapiens)) | Potency [8] | Potency [9] | Potency [10] | Potency [11] | Potency [12] | Potency [13] | Potency [14] | Potency [15] | outcome [16] | outcome [17] | Potency [18] | Potency [19]

CCOC(OCC)OCC
inactive: outcome [1] | Potency [2] | outcome [3] | Potency [4] | Potency [5] | Potency [6] | Potency [7] | Potency (Aromatase (Homo sapiens)) | Potency [8] | Potency [9] | Potency [10] | Potency [11] | Potency [12] | Potency [13] | Potency [14] | Potency [15] | outcome [16] | outcome [17] | Potency [19]

CCOC(=O)CC(O)(CC(=O)OCC)C(=O)OCC
inactive: outcome [1] | Potency [2] | outcome [3] | Potency [4] | Potency [5] | Potency [6] | Potency [7] | Potency (Aromatase (Homo sapiens)) | Potency [8] | Potency [9] | Potency [10] | Potency [12] | Potency [13] | Potency [15] | outcome [16] | outcome [17] | Potency [18]

O=C(c1ccc(Cl)cc1)c1ccc(Cl)cc1
inactive: outcome [1] | Potency [2] | outcome [3] | Potency [4] | Potency [5] | Potency [6] | Potency [7] | Potency (Aromatase (Homo sapiens)) | Potency [8] | Potency [9] | Potency [10] | Potency [11] | Potency [12] | Potency [13] | Potency [14] | Potency [15] | outcome [16] | Potency [18] | Potency [19]

COC=O
inactive: activation [1] 0.249% [at 8.08 µM] | activity, negative = inhibition [2] 29% [at 6.71 µM] | activity, negative = cytotoxicity [3] 7.46% [at 6.72 µM] | activation [4] 2.27% [at 6.71 µM] | activation [5] 11.2% [at 8.47 µM] | activity change, negative = inhibition [6] 1.93% [at 8.47 µM] | activity change, negative = cytotoxicity [7] 4.5% [at 8.47 µM] | activity, negative = inhibition (Aromatase (Homo sapiens)) 2.56% [at 8.47 µM] | activity change, negative = cytotoxicity [8] 0.892% [at 8.47 µM] | activation [9] -0.706% [at 8.47 µM] | viability change, negative = cytotoxic [10] 14.9% [at 8.47 µM] | activation [11] 1.2% [at 7.08 µM] | ratio activity, negative = inhibition [12] 0.629% [at 5.95 µM] | activity change, negative = cytotoxicity [13] -0.602% [at 5.95 µM] | activation [14] -6.55% [at 8.36 µM] | viability change, negative = cytotoxic [15] -4.87% [at 8.36 µM] | activity change, negative = cytotoxicity [16] -11.9% [at 5.95 µM] | activity change, negative = cytotoxicity [18] -28.1% [at 5.95 µM] | activation [19] -8.76% [at 5.95 µM]

CCCC(=O)OCc1ccccc1
inactive: outcome [1] | Potency [2] | outcome [3] | Potency [4] | Potency [5] | Potency [6] | Potency [7] | Potency (Aromatase (Homo sapiens)) | Potency [8] | Potency [9] | Potency [10] | Potency [11] | Potency [12] | Potency [13] | Potency [14] | Potency [15] | outcome [16] | outcome [17] | Potency [18] | Potency [19]

OCCCO
inactive: outcome [1] | Potency [2] | outcome [3] | Potency [4] | Potency [5] | Potency [6] | Potency [7] | Potency (Aromatase (Homo sapiens)) | Potency [8] | Potency [9] | Potency [10] | Potency [12] | Potency [13] | Potency [14] | Potency [15] | outcome [16] | outcome [17] | Potency [18] | Potency [19]

From PubChem BioAssay (Tox21)
